# Measurements published in PubChem BioAssay AID873 (PCMD, 2007).
# Where “and” joins values, the source holds several entries; their conditions need not be identical. Equal entries are not always repeated. About 1,300 (0.62%) of roughly 210,000 compounds were called active. The sample holds actives, similar compounds and a random draw of the others, so the mix is not that of the screen.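 How the source made its calls: active means inhibition of 40% or more; inactive means the rest.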 Some structures have more than one record in an assay (separate samples or runs), and their calls can disagree.
# Target: Kallikrein-5 (Homo sapiens) (UniProt Q9Y337)
# Sequence (Q9Y337 67-293 limits assumed): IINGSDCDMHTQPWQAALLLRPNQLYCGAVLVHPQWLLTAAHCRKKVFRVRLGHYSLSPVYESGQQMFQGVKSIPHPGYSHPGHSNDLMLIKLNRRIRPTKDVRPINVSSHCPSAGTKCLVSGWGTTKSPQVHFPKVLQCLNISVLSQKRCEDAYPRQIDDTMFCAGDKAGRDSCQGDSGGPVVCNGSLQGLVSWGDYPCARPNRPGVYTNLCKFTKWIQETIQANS
# Test: human KLK5 protease inhibitors, primary screen, biochemical, 1536-well (AID 873);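 further: 0% = enzyme controls without compound and 100% = no-enzyme blanks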
# Conditions: recombinant hK5, fluorogenic AMC substrate cleavage; at 5 µM; stronger effect = higher value
row,SMILES,inhibition
1,COC(=O)c1ccc(CN2CCC(CO)(Cc3ccc(OC)cc3)CC2)cc1,-3.09% (inactive)
2,O=C(CNCCC1=CCCCC1)Nc1ccccc1N1CCCCCC1,-0.35% (inactive)
3,Clc1ccc2nc(-c3ccccc3)nc(C(Cl)Cl)c2c1,0.33% (inactive)
4,Cc1nc(N2CCCC2C(=O)O)c2oc3ccccc3c2n1 (stereo not drawn),-6.49% (inactive)
5,C=CCc1ccc(OCC(O)CN2CCN(Cc3ccccc3)CC2)c(OC)c1 (stereo not drawn),-1.55% (inactive)
6,Cc1cc(=O)oc(C)c1C(=O)N1CCCCC1,-21.2% (inactive)
7,Cc1ccc(-c2csc(NC(=O)c3cccs3)n2)cc1,-16.5% (inactive)
8,Cc1c(C(=O)N/N=C/c2ccccc2)[nH]c2c([N+](=O)[O-])cccc12,7.11% (inactive)
9,COc1ccccc1C1CCN(c2ccc([N+](=O)[O-])cn2)CC1,0.29% (inactive)
10,C/C(=N\NC(=O)c1nc(C)cc(C)n1)c1ccccc1,-8.77% (inactive)
11,CC(C)(C)OC(=O)NCCCCCC(=O)N/N=C/c1coc2ccccc2c1=O,-0.18% (inactive)
12,Cc1nc(COc2cccc(Cl)c2)sc1C(=O)/C=C/N(C)C,0.93% (inactive)
13,COc1ccc(CC(=O)NCC(=O)N/N=C/c2cc(Br)ccc2OC)cc1,-3% (inactive)
14,NC(=O)c1nsc(C(=O)N(CC(=O)NCc2ccc(F)cc2)Cc2ccco2)c1N,69.4% (active)
15,O=C(O)Cc1ccc(-c2ccccc2)cc1,-3.86% (inactive)
16,Cc1nc2ccccc2nc1N/N=C/c1ccc(O)cc1O,-20.8% (inactive)
17,CCCNc1c(N)c(=O)c1=O,-0.24% (inactive)
18,O=C(NCCc1csc(-c2ccccc2)n1)c1ccccc1F,0.78% (inactive)
19,O=C(Nc1ccc(Cl)cc1)Nc1ccc(Oc2cccnc2)nc1,62.9% (active)
20,CCN1CCN(c2nc(Nc3cccc(F)c3)nc(N)c2[N+](=O)[O-])CC1,1.83% (inactive)
21,O=C(OCN1C(=O)c2ccccc2C1=O)/C(=C\c1ccco1)NC(=O)c1ccccc1,41.6% (active)

row,SMILES,inhibition
1,O=C(NCCc1ccccc1)c1ccc(OCCOc2ccccc2)cc1,79.7% (active)
2,Cc1cccn2c(CNCC(C)Oc3cccnc3)c(C(=O)N3CCOCC3)nc12 (stereo not drawn),-2.01% (inactive)
3,CCOC(=O)CN(C)S(=O)(=O)c1ccc(-c2cc(C(=O)OC)sc2C(F)(F)F)cc1,74.9% (active)
4,CS(=O)(=O)c1ccc(Cl)c(NC(=O)Nc2ccccc2)c1,15.8% (inactive)
5,COc1ccc2oc(C)c(NC(C)=O)c2c1,-13.5% (inactive)
6,O=C(CS(=O)(=O)c1cn(Cc2cccc(F)c2)c2ccccc12)N1CCCCC1,-11.7% (inactive)
7,O=C(NCCOc1ccccc1)c1ccccc1,-2.43% (inactive)
8,O=C(O)CCCCCCCCCC[n+]1ccccc1,-3.11% (inactive)
9,C=CCNC(=S)N/N=C/c1ccc(C)s1,-12.8% (inactive)
10,C/C(=N\NC(=S)NCc1ccccc1)c1ccc(Cl)cc1,56.7% (active)
11,CC(C)Cc1oc(C(=O)O)cc1CN,-20.2% (inactive)
12,Cc1ccc(NNC(=O)C2CCC2)cc1C,-0.44% (inactive)
13,Cc1cc(=O)oc2cc(OCC(=O)Nc3nnc(C4CC4)s3)ccc12,5.43% (inactive)
14,CSc1ccc(CN(C)CC(=O)NCc2ccc(F)cc2)cc1,-2.79% (inactive)
15,COc1cccc2c1OCC1COc3c(c(=O)n(C)c(=O)n3C)C21 (stereo not drawn),50.2% (active)
16,CS(=O)(=O)n1nc(-c2ccco2)nc1N,-7.61% (inactive)
17,O=C(O)/C=C/c1cn(Cc2ccccc2)nc1-c1cccs1,-5.27% (inactive)
18,COC(=O)c1sc(C(F)(F)F)c(-c2ccccc2)c1S(=O)(=O)N(C)C,0.56% (inactive)
19,Cn1c2ccc(F)cc2c2nnc(NN)nc21,3.58% (inactive)
20,COCc1cc(=O)[nH]c(SC)n1,4.7% (inactive)
21,O=S(=O)(c1ccc(NC(=S)NN=C(C2CC2)C2CC2)cc1)N1CCOCC1,-9.15% (inactive)

row,SMILES,inhibition
1,COc1cccc(NC(=O)CS(=O)(=O)c2cn(CC(=O)N3CCOCC3)c3ccccc23)c1,-2.04% (inactive)
2,Cc1ccc2c(N)c(C(=O)c3ccccc3)sc2n1,17.9% (inactive)
3,C/C(=N/NC(=O)CN1CCN(S(=O)(=O)c2ccc(Br)cc2)CC1)c1ccncc1,1.01% (inactive)
4,O=C(Cn1c[n+](CC(=O)c2ccc([N+](=O)[O-])cc2)cn1)c1ccc([N+](=O)[O-])cc1,-1.7% (inactive)
5,CC12COC3(C(=O)Nc4ccc(Cl)cn4)CC1CCC32C (stereo not drawn),-6.22% (inactive)
6,CCOc1ccc(CN(Cc2ccco2)C(c2cccs2)c2nnnn2C(C)(C)C)cc1 (stereo not drawn),9.28% (inactive)
7,CC(=O)c1ccc2c(c1)OCCOCCOc1ccc(C(C)=O)cc1OCCOCCO2,-1.51% (inactive)
8,S=C(NCCc1ccccc1)Nc1ccccc1,2.79% (inactive)
9,CCCc1cc(-c2nc(-c3ccc(C)cc3)cs2)ccn1,-10.9% (inactive)
10,O=C(CSc1nnc(-c2cccnc2)n1Cc1ccco1)c1ccc(Cl)c(Cl)c1,-11.9% (inactive)
11,COc1cccc2c(C)c(C(=O)O)[nH]c12,90.6% (active)
12,COC(=O)Cn1cc(C(=O)c2cccs2)c2ccccc21,40.6% (active)
13,O=C(Nc1ccc(Oc2ccccc2)cc1)c1ccco1,69.2% (active)
14,Cc1[nH]n(-c2ccccc2)c(=O)c1N=Nc1ccccc1C(=O)N1CCCCC1,3.28% (inactive)
15,COc1ccc(C(C(=O)NC(C)(C)C)N(C(=O)Cn2nnc3ccccc32)c2ccc(C(C)=O)cc2)cc1O (stereo not drawn),-4.08% (inactive)
16,CC1CN(c2nc(Nc3ccccc3)nc(N)c2[N+](=O)[O-])CC(C)O1 (stereo not drawn),1.28% (inactive)
17,CNc1ccc([N+](=O)[O-])cc1C(=O)O,-11.4% (inactive)
18,C(=C\c1ccccc1)/CSc1nnc(-c2cccnc2)n1Cc1ccco1,59.8% (active)
19,COc1ccc(Cl)cc1NC(=O)CCN1CCOCC1,-1.88% (inactive)
20,O=C(O)c1ccc(/C=N/NC(=S)NCc2ccccc2)cc1,-1.6% (inactive)
21,CCN1C(=O)/C(=c2\s/c(=C3\Sc4ccccc4N3C)c(=O)n2C)N(C)C1=S,2.3% (inactive)

row,SMILES,inhibition
1,O=C(O)Cc1ccc(NC(=O)C2CCCCC2C(=O)O)cc1 (stereo not drawn),46.5% (active)
2,O=C(CN1CCN(Cc2ccccc2)CC1)NC(c1ccccc1)c1ccccc1,-1.99% (inactive)
3,COc1ccc(N2CCC(CNC(=S)Nc3c(C)cccc3C)C2)cc1 (stereo not drawn),-0.97% (inactive)
4,Cc1[nH]n(C)c(=O)c1C(=O)c1c(-c2c(Cl)cccc2Cl)noc1C,5.65% (inactive)
5,Cc1nc(SCC(=O)N2CCc3ccccc3C2)c2c(C)c(C)sc2n1,59.1% (active)
6,CCOc1ccccc1N1CN(Cc2ccccc2)CNC1=S,-6.7% (inactive)
7,Cc1ccc(-c2csc(SCC(=O)Nc3cc(C)on3)n2)cc1,-2.17% (inactive)
8,O=c1c2c3c(sc2n(CCN2CCCC2)c(=O)n1Cc1ccccc1)CCCCC3,8.67% (inactive)
9,C/C(Cc1ccccc1)=N\NC(=O)CNC(=O)c1cccc(Br)c1,-15.8% (inactive)
10,CSc1nnc(-c2ccc(C(F)(F)F)cn2)o1,2.93% (inactive)
11,OC(CNCc1ccc2c(c1)OCO2)COc1ccccc1 (stereo not drawn),2.06% (inactive)
12,O=C(NCc1cccnc1)C(=O)Nc1nc(-c2ccccc2)cs1,-0.27% (inactive)
13,Cc1ccccc1CSc1nnc(CCCCCNC(=O)OC(C)(C)C)o1,0.98% (inactive)
14,O=C(NNc1cc(Cl)cc(Cl)c1)c1c(F)cccc1Cl,1.1% (inactive)
15,C=CCN(C(=O)Nc1ccc2oc(C)nc2c1)c1ccccc1,-6.89% (inactive)
16,CCOCCCNCc1ccc(OCc2ccc(F)cc2)c(OC)c1,-4.94% (inactive)
17,CCN1C(=O)/C(=C2/Sc3ccccc3N2CCCS(=O)(=O)O)SC1=S,-2.57% (inactive) and 43.4% (active)
18,Cc1ccc(OCC(O)CN2CCN(CC(O)COc3ccc(C)cc3Cl)CC2)c(Cl)c1 (stereo not drawn),45.3% (active)
19,COc1ccc(CCNC2=CC(=O)CC(C)(C)C2)cc1,0.99% (inactive)
20,O=C(Nc1nnc(COc2ccccc2)s1)Nc1ccccc1F,0.25% (inactive)
